This note sets out measurements from PubChem BioAssay (EPA / NIEHS).

Read-out in assay [1]: Macrophage colony-stimulating factor (MCSF), CSF1 (gene 1435)
Nature of the assay: BSK_hDFCGF_MCSF: BioMAP Diversity Plus: hDFCGF Assay for Macrophage colony-stimulating factor (MCSF) Biomarker Activity (AID 2283060). The conditions noted are these: primary human foreskin fibroblasts; actives raise or lower the signal. The procedure, abridged:
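ELISA read-out of M-CSF in human dermal foreskin fibroblast cultures, 24 h after chemical dosing; gain or loss of signal fitted bidirectionally relative to DMSO baseline.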

Assay [2] can be described thus: BSK_hDFCGF_SRB: Viability Assessment in the BioMAP Diversity Plus: hDFCGF Assay (AID 2283061).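 Also: cells exposed to compound for 24 h before the read.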 The settings on record: primary human foreskin fibroblasts. The procedure, abridged: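 Primary human foreskin fibroblasts; 24 h post-dose; fixed 10% TCA, stained 0.1% SRB, A560 read; total protein as overt cytotoxicity measure; curves fit bidirectionally vs DMSO control.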

Read-out in assay [3]: TIMP metallopeptidase inhibitor 1 (TIMP1), TIMP1 (gene 7076)
Nature of the assay: BSK_hDFCGF_TIMP1: BioMAP Diversity Plus: hDFCGF Assay for TIMP metallopeptidase inhibitor 1 (TIMP1) Biomarker Activity (AID 2283062). The conditions noted are these: primary human foreskin fibroblasts; actives raise or lower the signal. The procedure, abridged: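 ELISA readout of TIMP-1 from human dermal foreskin fibroblast cultures 24 h post-dosing. Curves were fitted in both directions against DMSO baseline, with SRB total-protein staining in parallel cultures as a cytotoxicity check.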

Read-out in assay [4]: Monokine induced gamma interferon (MIG), CXCL9 (gene 4283)
Nature of the assay: BSK_hDFCGF_MIG: BioMAP Diversity Plus: hDFCGF Assay for Monokine induced gamma interferon (MIG) Biomarker Activity (AID 2283063). The conditions noted are these: primary human foreskin fibroblasts; actives raise or lower the signal. The method in brief: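 Fibroblasts (human foreskin, primary) dosed, 24 h, MIG by ELISA; fit bidirectional vs DMSO.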

Read-out in assay [5]: Plasminogen activator inhibitor-1 (PAI1), SERPINE1 (gene 5054)
The assay can be described thus: BSK_hDFCGF_PAI1: BioMAP Diversity Plus: hDFCGF Assay for Plasminogen activator inhibitor-1 (PAI1) Biomarker Activity (AID 2283066). The conditions noted are these: primary human foreskin fibroblasts; actives raise or lower the signal. The procedure, abridged: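 Human foreskin fibroblasts in the hDFCGF system were dosed with compound for 24 h; PAI-1 was quantified by ELISA. Bidirectional curve fitting used DMSO as negative control and baseline.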

Read-out in assay [6]: Intercellular Adhesion Molecule 1 (ICAM1), ICAM1 (gene 3383)
The assay can be described thus: BSK_KF3CT_ICAM1: BioMAP Diversity Plus: KF3CT Assay for Intercellular Adhesion Molecule 1 (ICAM1) Biomarker Activity (AID 2283067). The conditions noted are these: primary human keratinocytes with fibroblasts; actives raise or lower the signal. The procedure, abridged: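 ELISA readout of ICAM-1; KF3CT human skin co-culture (keratinocytes + foreskin fibroblasts), 24 h post-dose; gain/loss fit vs DMSO baseline.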

Read-out in assay [7]: Interferon-gamma inducible Protein 10 (IP10), CXCL10 (gene 3627)
Nature of the assay: BSK_KF3CT_IP10: BioMAP Diversity Plus: KF3CT Assay for Interferon-gamma inducible Protein 10 (IP10) Biomarker Activity (AID 2283068). The settings on record: primary human keratinocytes with fibroblasts; actives raise or lower the signal. The method in brief: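 In a primary skin co-culture of keratinocytes and fibroblasts, IP-10 is quantified by ELISA at 24 h after dosing. SRB staining of parallel wells monitors overt toxicity. Curves are fitted both directions against DMSO.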

The nature of assay [8]: BSK_KF3CT_SRB: Viability Assessment in the BioMAP Diversity Plus: KF3CT Assay (AID 2283069).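 Also: total protein by sulforhodamine B staining as a cytotoxicity measure; read 24 h after compound addition.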 The conditions noted are these: primary human keratinocytes with fibroblasts. The procedure, abridged: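 Human keratinocyte and foreskin fibroblast co-culture exposed to chemical for 24 h. Total protein measured in parallel cultures by 0.1% sulforhodamine B staining after 10% TCA fixation, read at 560 nm; bidirectional fit relative to DMSO.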

Read-out in assay [9]: Interleukin-1 alpha (IL1a), IL1A (gene 3552)
The assay can be described thus: BSK_KF3CT_IL1a: BioMAP Diversity Plus: KF3CT Assay for Interleukin-1 alpha (IL1a) Biomarker Activity (AID 2283070). The conditions noted are these: primary human keratinocytes with fibroblasts; actives raise or lower the signal. The method in brief: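 Primary human keratinocyte plus foreskin fibroblast co-culture, dosed and measured at 24 h in 96-well plates. IL-1a level quantified by ELISA; bidirectional fit relative to DMSO.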

Read-out in assay [10]: TIMP metallopeptidase inhibitor 2 (TIMP2), TIMP2 (gene 7077)
Nature of the assay: BSK_KF3CT_TIMP2: BioMAP Diversity Plus: KF3CT Assay for TIMP metallopeptidase inhibitor 2 (TIMP2) Biomarker Activity (AID 2283071). The conditions noted are these: primary human keratinocytes with fibroblasts; actives raise or lower the signal. The procedure, abridged: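 Human primary keratinocyte/foreskin fibroblast co-culture dosed with chemical and sampled at 24 h. TIMP-2 levels quantified by ELISA; bidirectional fitting against DMSO negative control as baseline.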

Read-out in assay [11]: Transforming growth factor beta 1 (TGFb1), TGFB1 (gene 7040)
The assay can be described thus: BSK_KF3CT_TGFb1: BioMAP Diversity Plus: KF3CT Assay for Transforming growth factor beta 1 (TGFb1) Biomarker Activity (AID 2283072). The settings on record: primary human keratinocytes with fibroblasts; actives raise or lower the signal. The method in brief:
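Human keratinocyte plus foreskin fibroblast primary co-culture, dosed with chemical for 24 h. TGF-b1 quantified by ELISA. Activity fitted bidirectionally against DMSO negative control as baseline.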

Read-out in assay [12]: C-C motif chemokine 2 (Homo sapiens) (UniProt P13500)
Nature of the assay: BSK_KF3CT_MCP1: BioMAP Diversity Plus: KF3CT Assay for Monocyte Chemoattractant Protein 1 (MCP1/CCL2) Biomarker Activity (AID 2283073). The settings on record: primary human keratinocytes with fibroblasts; actives raise or lower the signal. The method in brief: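 KF3CT skin co-culture (keratinocytes/foreskin fibroblasts), 24 h post-dose; MCP-1 by ELISA; gain/loss of signal fit bidirectionally vs DMSO baseline.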

Read-out in assay [13]: Matrix Metallopeptidase 9 (MMP9), MMP9 (gene 4318)
Nature of the assay: BSK_KF3CT_MMP9: BioMAP Diversity Plus: KF3CT Assay for Matrix Metallopeptidase 9 (MMP9) Biomarker Activity (AID 2283074).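 As to AC50: MMP9 protein level quantified by ELISA in the co-culture.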 The conditions noted are these: primary human keratinocytes with fibroblasts; actives raise or lower the signal. The procedure, abridged:
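Human keratinocyte and foreskin fibroblast co-culture exposed to chemicals for 24 h; MMP9 biomarker measured by ELISA, bidirectional fitting relative to DMSO; cytotoxicity tracked by SRB total protein staining in parallel cultures.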

Read-out in assay [14]: urokinase plasminogen activator (uPA), PLAU (gene 5328)
The assay can be described thus: BSK_KF3CT_uPA: BioMAP Diversity Plus: KF3CT Assay for urokinase plasminogen activator (uPA) Biomarker Activity (AID 2283075). The settings on record: primary human keratinocytes with fibroblasts; actives raise or lower the signal. The procedure, abridged:
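Primary human keratinocyte/foreskin fibroblast co-culture exposed to chemical; uPA measured by ELISA at 24 h. Bidirectional fit versus DMSO, with parallel SRB total-protein staining for cytotoxicity.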

Read-out in assay [15]: CD40, CD40 (gene 958)
The assay can be described thus: BSK_LPS_CD40: BioMAP Diversity Plus: LPS Assay for CD40 Biomarker Activity (AID 2283076). The settings on record: primary human HUVEC with PBMC; actives raise or lower the signal. The method in brief: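 ELISA readout of CD40 in HUVEC/PBMC co-culture (BSK_LPS system), 24 h post-dosing; bidirectional curve fit, DMSO baseline; parallel SRB total-protein staining for cytotoxicity.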

Read-out in assay [16]: E-selectin (Homo sapiens) (UniProt P16581)
Nature of the assay: BSK_LPS_Eselectin: BioMAP Diversity Plus: LPS Assay for Eselectin Biomarker Activity (AID 2283077). The conditions noted are these: primary human HUVEC with PBMC; actives raise or lower the signal. The method in brief: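 ELISA readout of E-selectin, 24 h post-dose, HUVEC + PBMC co-culture (LPS system). Gain or loss of signal vs DMSO baseline, bidirectional fit.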

Read-out in assay [17]: Interleukin-8 (IL8), CXCL8 (gene 3576)
Nature of the assay: BSK_LPS_IL8: BioMAP Diversity Plus: LPS Assay for Interleukin-8 (IL8) Biomarker Activity (AID 2283078). The settings on record: primary human HUVEC with PBMC; actives raise or lower the signal. The procedure, abridged: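 HUVEC + PBMC co-culture, LPS-activated; test chemicals dosed, IL-8 read by ELISA at 24 h. Bidirectional curve fit vs DMSO baseline (gain or loss of signal).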

The nature of assay [18]: BSK_LPS_SRB: Viability Assessment in the BioMAP Diversity Plus: LPS Assay (AID 2283079).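 Also: total protein by sulforhodamine B absorbance as a cytotoxicity measure; measured one day after compound addition; fitted in both directions against DMSO so loss or gain of signal counts.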 The settings on record: primary human HUVEC with PBMC. The method in brief: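 HUVEC + PBMC co-culture, LPS-stimulated; compound 24 h. 10% TCA fix, 0.1% SRB stain, A560. Bidirectional fit vs DMSO.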
Read-out in assay [19]: Vascular cell adhesion molecule 1 (VCAM1), VCAM1 (gene 7412)
The assay can be described thus: BSK_hDFCGF_VCAM1: BioMAP Diversity Plus: hDFCGF Assay for Vascular cell adhesion molecule 1 (VCAM1) Biomarker Activity (AID 2283065).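 As to AC50: VCAM-1 protein level quantified by ELISA after 24 h chemical exposure.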 The settings on record: primary human foreskin fibroblasts; actives raise or lower the signal. The procedure, abridged: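 ELISA read-out of VCAM-1 on human skin fibroblasts, 24 h post-dose; gain or loss of signal fitted bidirectionally against DMSO baseline.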

Values joined by “and” are separate entries in the source; they are usually repeats but may differ in a detail not shown here. Equal entries are not always repeated. Active and inactive are the calls of the source. The calls were made as follows: active = hit-call score of the fitted dose curve at least 0.9, where 1 is the maximum; inactive = score below 0.9.

Sequence of E-selectin (Homo sapiens) (P16581 whole entry, looked up): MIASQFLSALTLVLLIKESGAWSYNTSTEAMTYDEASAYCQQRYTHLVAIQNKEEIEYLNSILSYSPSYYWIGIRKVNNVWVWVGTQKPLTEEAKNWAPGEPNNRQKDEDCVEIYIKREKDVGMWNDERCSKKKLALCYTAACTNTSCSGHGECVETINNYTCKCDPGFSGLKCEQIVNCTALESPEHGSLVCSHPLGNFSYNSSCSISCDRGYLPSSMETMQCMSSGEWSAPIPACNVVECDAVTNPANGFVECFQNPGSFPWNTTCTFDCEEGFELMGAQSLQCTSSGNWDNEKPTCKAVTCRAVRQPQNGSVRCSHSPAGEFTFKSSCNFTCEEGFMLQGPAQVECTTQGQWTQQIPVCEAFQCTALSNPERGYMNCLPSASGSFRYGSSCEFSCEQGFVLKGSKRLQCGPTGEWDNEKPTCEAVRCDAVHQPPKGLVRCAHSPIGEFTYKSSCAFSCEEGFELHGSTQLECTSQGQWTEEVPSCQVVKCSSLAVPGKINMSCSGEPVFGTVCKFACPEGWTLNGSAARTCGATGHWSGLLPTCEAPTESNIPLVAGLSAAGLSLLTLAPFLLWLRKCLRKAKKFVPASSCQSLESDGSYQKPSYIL

With `c1ccc(OP(Oc2ccccc2)Oc2ccccc2)cc1`, the outcome in assay [1], in [2], in [3], in assay [4], in assay [5] and in assay [6] was inactive. For the same compound, the outcome in assay [7], in [8], in assay [9], in assay [10], in [11] and in assay [12] was inactive. Moreover, the result in [13], in [14], in [15], in assay [16], in assay [17] and in assay [18] was inactive.
With `COP(=O)(CCC(=O)NCO)OC`, the result in [1], in assay [2], in [3], in [4], in [19] and in assay [5] was inactive. Besides, the outcome in assay [6], in assay [7], in assay [8], in assay [9], in assay [10] and in [12] was inactive. The result in assay [13], in [15], in assay [16], in assay [17] and in assay [18] was inactive.
As usually defined, the AC50 is the concentration giving half of the maximal activity seen. As to `CC(C)(C)c1ccccc1OP(=O)(Oc1ccccc1)Oc1ccccc1`, the AC50 in [1] was 20 µM (active); in assay [2], 25 µM (active); in [3], 20 µM (active); in assay [9] it was 20 µM (active); in [10], 20 µM (active); in [13], 8.49 µM (active). The AC50 in assay [15] is 25.3 µM (active); in assay [16], 20 µM (active); in assay [17], 20 µM (active); in assay [18], 20 µM (active). In addition, the outcome in assay [4], in [5], in assay [6], in assay [7], in assay [8] and in assay [11] was inactive. The outcome in assay [12] and in assay [14] was inactive.
In the case of `CSC(C)(C)C=NO`, the outcome in assay [1], in assay [2], in assay [3], in assay [4], in assay [5] and in assay [6] was inactive. Moreover, the result in assay [7], in [8], in assay [9], in assay [10], in [11] and in [12] was inactive. In addition, the result in assay [13], in assay [14], in assay [15], in assay [16], in assay [17] and in [18] was inactive.
On to `NC(=O)C(F)(F)C(F)(F)F`, for which the outcome in [1], in assay [2], in assay [3], in assay [4], in assay [19] and in assay [5] was inactive. Besides, the outcome in [6], in assay [7], in assay [8], in [9], in assay [10] and in assay [12] was inactive. Further, the result in [13], in assay [14], in assay [15], in [16], in assay [17] and in [18] was inactive.
Turning to `COC(=O)C(F)(F)C(F)(F)OC(F)(C(F)(F)F)C(F)(F)OC(F)=C(F)F` (configuration not stated), the result in assay [1], in assay [2], in assay [3], in assay [4], in assay [5] and in [6] was inactive. Also, the outcome in assay [7], in assay [8], in [9], in assay [10], in assay [12] and in assay [13] was inactive. For the same compound, the outcome in assay [15], in [16], in assay [17] and in [18] was inactive. In [19], the AC50 is 2.13 µM (active) and 2.85 µM (active).
Consider `c1nc[nH]n1`, for which the outcome in assay [1], in assay [2], in assay [3], in [4], in assay [5] and in [6] was inactive. Besides, the outcome in [7], in assay [8], in assay [9], in [10], in assay [11] and in [12] was inactive. The result in assay [13], in [14], in assay [15], in assay [16], in assay [17] and in assay [18] was inactive.
Regarding `CCN(CC)c1ccccc1`, the outcome in [1], in assay [2], in assay [3], in assay [4], in assay [19] and in assay [5] was inactive. In addition, the outcome in assay [6], in [7], in assay [8], in assay [9], in [10] and in [11] was inactive. The result in assay [12], in [13], in [15], in assay [16], in assay [17] and in [18] was inactive.
